# EPAC2 ag: qHTS for Agonist of cAMP-regulated guanine nucleotide exchange factor 4 (EPAC2): primary screen; AID 720711, 2013; Potency, µM (series often up to 154 µM), inactives show top-dose activation, usual class: activators; EPAC2 activation, biochemical qHTS; response scale: 100% = 6.5 mM cAMP response; Rap guanine nucleotide exchange factor 4 (Homo sapiens), Q8WZA2; actives 0.079% (n = 360,000); further: potency means the concentration at half of the fitted maximal effect; nearly all actives have a fitted effect of over 50% in size
#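 Setup: EPAC2 100 nM, labeled Rap1B complex 250 nM, free GDP 50 uM. Compound titrations pinned in, brief spin, 5 min room temperature incubation. Kinetic fluorescence read over 30 min, normalized to 6.5 mM cAMP.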
# hERG WT inh: qHTS for Inhibitors of KCHN2 3.1: Wildtype qHTS; Voltage-gated inwardly rectifying potassium channel KCNH2 (Homo sapiens), Q12809; activity change, % at 1.84 µM; U2OS, BacMam KCNH2, thallium flux FluxOr; hits give low values; actives 0.37% (n = 340,000);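 active means maximum activity change below -70%; inconclusive means maximum activity change between -70% and -50%; inactive means maximum activity change above -50%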; further: on the % scale 0 is the no-effect control and ±100 the full control effect
# Target sequence (Q12809 whole entry, looked up): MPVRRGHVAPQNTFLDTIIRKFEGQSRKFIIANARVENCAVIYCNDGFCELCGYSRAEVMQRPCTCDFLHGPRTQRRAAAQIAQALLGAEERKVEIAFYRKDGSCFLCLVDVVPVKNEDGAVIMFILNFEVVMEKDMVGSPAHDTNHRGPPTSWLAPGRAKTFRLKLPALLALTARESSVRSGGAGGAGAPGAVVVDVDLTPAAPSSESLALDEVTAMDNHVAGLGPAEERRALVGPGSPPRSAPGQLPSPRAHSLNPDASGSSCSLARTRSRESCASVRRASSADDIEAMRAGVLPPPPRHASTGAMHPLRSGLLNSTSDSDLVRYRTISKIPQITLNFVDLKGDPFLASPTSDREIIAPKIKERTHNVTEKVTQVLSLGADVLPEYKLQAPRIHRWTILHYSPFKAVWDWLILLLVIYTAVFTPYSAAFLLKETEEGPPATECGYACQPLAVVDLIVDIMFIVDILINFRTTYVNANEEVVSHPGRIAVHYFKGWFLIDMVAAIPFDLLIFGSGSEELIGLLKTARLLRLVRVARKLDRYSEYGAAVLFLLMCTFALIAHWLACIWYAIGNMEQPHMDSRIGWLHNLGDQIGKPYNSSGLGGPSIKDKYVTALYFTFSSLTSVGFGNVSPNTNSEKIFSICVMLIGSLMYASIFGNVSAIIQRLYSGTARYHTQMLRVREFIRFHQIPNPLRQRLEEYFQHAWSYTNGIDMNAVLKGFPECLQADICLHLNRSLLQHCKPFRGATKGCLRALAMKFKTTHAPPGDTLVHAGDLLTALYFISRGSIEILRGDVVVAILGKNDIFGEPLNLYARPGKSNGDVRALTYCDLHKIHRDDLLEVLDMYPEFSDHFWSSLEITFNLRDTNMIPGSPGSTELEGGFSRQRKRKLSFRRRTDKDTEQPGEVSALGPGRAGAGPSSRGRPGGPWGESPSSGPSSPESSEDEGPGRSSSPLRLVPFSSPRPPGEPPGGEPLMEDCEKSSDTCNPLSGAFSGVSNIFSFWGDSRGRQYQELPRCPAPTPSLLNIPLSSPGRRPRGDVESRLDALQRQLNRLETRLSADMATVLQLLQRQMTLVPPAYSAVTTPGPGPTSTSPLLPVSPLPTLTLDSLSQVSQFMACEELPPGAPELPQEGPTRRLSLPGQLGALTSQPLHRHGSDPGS
#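 U2OS cells transduced with wild-type KCNH2 virus are loaded with FluxOr dye for 45 min, and thallium flux is measured in kinetic reads before and after stimulation buffer. Rate constants are normalized to DMSO controls.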
# EPAC1 antagonist: qHTS for Antagonist of cAMP-regulated guanine nucleotide exchange factor 3 (EPAC1): primary screen; Potency, µM (series often up to 115 µM), for inactives: at the highest dose activity change, negative = inhibition, hits mostly inhibitors; EPAC1 GEF assay, Rap1b-BODIPY-GDP exchange fluorescence; AID 720709, 2013; actives 0.14% (n = 360,000); Rap guanine nucleotide exchange factor 3 (Homo sapiens), O95398;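 further: potency means the concentration at half of the fitted maximal effect; plate controls were vehicle for no effect and positive control for full effect; nearly all actives have a fitted effect of over 50% in size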
# EPAC2 antag: qHTS for Antagonist of cAMP-regulated guanine nucleotide exchange factor 2 (EPAC2): primary screen; Rap guanine nucleotide exchange factor 4 (Homo sapiens), Q8WZA2; EPAC2 GEF exchange of Rap1B-BODIPY-GDP, fluorescence; Potency, µM (titrated, usually from 114 µM), for the others: top-dose activity, negative = inhibition, most hits filed as inhibitors; actives 0.18% (n = 360,000); AID 720708, 2013; further: potency means the concentration at half of the fitted maximal effect; on the % scale 0 is the no-effect control and ±100 the full control effect; nearly all actives have a fitted effect of over 45% in size
# EPAC1 ag: qHTS for Agonist of cAMP-regulated guanine nucleotide exchange factor 3 (EPAC1): primary screen; EPAC1 agonist qHTS, biochemical assay; response scale: 100% = response to 6.5 mM cAMP; Potency, µM (series often up to 154 µM), for inactives: at the top dose activation, most hits filed as activators; actives 0.073% (n = 360,000); further: potency means the concentration at half of the fitted maximal effect; nearly all actives have a fitted effect of over 60% in size
#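 Nucleotide exchange by EPAC1 (100 nM) on Rap1B–BODIPY-GDP (250 nM) in the presence of 50 uM GDP is tracked fluorescently at 480/540 nm over 30 min. Signals are normalized to a 6.5 mM cAMP control.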
# KCNH2 3.1 block: qHTS for Inhibitors of KCHN2 3.1: Mutant qHTS; U2OS KCNH2 3.1, thallium flux FluxOr; hits give low values; activity change, % (tested at about 1.8 µM); actives 0.95% (n = 340,000); AID 720553, 2013;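 active means maximum activity change below -70%; inconclusive means maximum activity change from -70% to -50%; inactive means maximum activity change above -50%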;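 further: thallium influx rate constant from kinetic fluorescence after stimulation buffer; on the % scale 0 is the no-effect control and ±100 the full control effect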
#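 Thallium flux read-out: FluxOr dye with Red40 quencher in HBSS/HEPES, 45 min at RT. Rate constants from kinetic reads were normalized to positive and negative DMSO controls. Cells: U2OS virally expressing the 3.1 isoform.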
# Active calls of the source: *; ? = inconclusive; / = not tested or not shown. Shown are actives, neighbours in structure and some others; about 1.4% of the full set was active somewhere. Unless noted, the call rests on the fitted dose curve; in most records, active means well fitted curve in the direction sought with a large enough effect; inconclusive means small, poorly fitted or top-dose-only effect, or another doubt; inactive means no such curve, though single readings can be large; an effect the other way counts as inactive or inconclusive.
SMILES,EPAC2 ag,hERG WT inh,EPAC1 antagonist,EPAC2 antag,EPAC1 ag,KCNH2 3.1 block
O=S(=O)(NCc1ccccc1)c1ccc(-c2cnc(C3CC3)o2)cc1,2%,-19,1%,5%,1%,6
O=S(=O)(c1ccc(Cl)nc1)N1CCc2ccccc21,5%,-111*,8%,-29%,6%,-22
COCCn1c(-c2ccc(OC)cc2)c(-c2ccc(OC)cc2)oc1=O,2%,-14,16%,35µM*,-2%,6
O=C(O)C(c1ccccc1)N1C(=O)/C(=C\c2ccc(O)c(O)c2)SC1=S (stereo not given),-2%,1,32µM*,22µM*,-3%,5
CO[C@@H]1CN(C)C(=O)c2ccc(NC(=O)c3ccccc3F)cc2OC[C@@H](C)N(CC2CCOCC2)C[C@@H]1C,-2%,/,-11%,2%,0%,/
COc1cc(NC(=O)c2cc3ccccc3o2)ccc1NC(=O)c1ccco1,0%,14,-9%,10%,2%,-81*
CC(C)(C)NC(=O)C1C(c2ccccc2)=Nc2ccccc2N1C(=O)c1ccc(C(F)(F)F)cc1 (stereo not given),-3%,/,6%,-5%,-1%,/
O=C(C[n+]1cccc(/C=N/O)c1)NC(=O)Nc1ccccc1,6%,/,-10%,11%,21%,/
COc1ccc(C(=O)/C=C/c2ccc(N(C)C)cc2)c(OC)c1,-26%,-43,17%,57%,100µM*,-42
O=C(COC(=O)c1cnc(Cl)c(Cl)c1)Nc1ccc(S(=O)(=O)N2CCCC2)cc1,22%,18,1%,-3%,7%,-97*
Cc1ccc(S(=O)(=O)Nc2ccc3c(c2)nc(CCN2CCCCC2)n3C)cc1,8%,22,-7%,3%,9%,?
CCCCCCCC(=O)Nc1cc(C(=O)NCCC)ccc1N1CCC2(CC1)CC(c1ccccc1)=NO2,-6%,-113*,-14%,25%,-4%,-90*
NC(=S)N=Nc1c(O)cc(O)c2[nH]c(=O)ccc12,7%,-7,50µM*,-29%,8%,1
Cc1ccc(Nc2n[nH]c(=S)s2)cc1,11%,3,5%,3%,7%,-5
O=C(O)c1cccc(S(=O)(=O)Nc2cc(Cl)ccc2Cl)c1,8%,9,-16%,-3%,9%,-3
CCn1c(NCc2ccccc2NS(=O)(=O)c2ccc(C)cc2)nc2ccccc21,3%,-3,-9%,-17%,13%,-25
CC1=C(C(=O)N2CCOCC2)C(c2cccc(C)c2)NC(=S)N1 (stereo not given),6%,-42,14%,23%,-3%,4
Oc1[nH]c2ccc(Br)cc2c1N=Nc1ccc(F)cc1,-170%,-2,?,71µM*,-129%,0
Cc1ccc(SC[C@H](c2ccccc2)N2CCN(CCc3ccccc3)CCC2=O)cc1,15%,-142*,-17%,-3%,8%,-114*
Cc1ccc(S(=O)(=O)N2CCOC2CNC(=O)C(=O)NCC(C)C)cc1 (stereo not given),-1%,2,-24%,-1%,1%,-9
